Results on five compounds are retold here after PubChem BioAssay.

What is called inhibition is the drop in the measured response relative to a control, in per cent.

Experiment [1] is described as follows: rapamycin-like changes in RPL19A-GFP expression – cell-based, S. cerevisiae, multiplex flow cytometry, primary screen (AID 1862; in the data active = percent of DMSO control GFP below about 86%;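 note: lower values mimic rapamycin by blocking the RPL19A rise seen in DMSO cells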). Particulars: S. cerevisiae RPL19A-GFP strain, flow cytometry fluorescence, 3 h; at 10 µM; stronger effect = lower value.
The nature of experiment [2]: TOR pathway GLN3 branch reporter MEP2-GFP changes – S. cerevisiae, multiplex flow cytometry, primary screen (AID 1867;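 active = GFP response, as percent of the DMSO control, above the screen-wide mean plus 3 SD, about 139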;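 note: median GFP channel fluorescence of barcode-gated MEP2-GFP cells measured by flow cytometry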). Particulars: S. cerevisiae MEP2-GFP strain, 3 h, at 10 µM, stronger effect = higher value, 100% means same as DMSO wells. For orientation: In flow cytometry, cells or beads pass a laser one at a time.
Experiment [3] is described as follows: TOR pathway RTG branch CIT2 reporter changes – S. cerevisiae, GFP fusion, multiplex flow cytometry, primary screen (AID 1870;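 active = percent response above a set limit, the screen-wide mean plus 3 SD, cut at about 130% in these data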;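 note: barcoded CIT2-GFP strain pooled with four other GFP strains with rapamycin as positive control; median GFP fluorescence per well over plate mean of DMSO wells so 100% = DMSO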). Particulars: S. cerevisiae CIT2-GFP expression, 3 h, at 10 µM, stronger effect = higher value.
A short description of experiment [4]: TOR pathway LAP4-GFP level changes – S. cerevisiae, multiplex flow cytometry, primary screen (AID 1873). Particulars: S. cerevisiae LAP4-GFP expression, 3 h, at 10 µM, stronger effect = higher value.
The nature of experiment [5]: yeast AGP1-GFP level changes, GLN3 branch – cell-based, multiplex flow cytometry, S. cerevisiae, primary screen (AID 1887;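 active = GFP signal above the screen-wide mean plus 3 SD, that is over about 124.5% of the solvent control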;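 note: AGP1-GFP fusion strain of S. cerevisiae within a five-strain barcoded multiplex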). Particulars: 3 h, at 10 µM, stronger effect = higher value.
The nature of experiment [6]: reduced mouse 2C T cell binding to pMHC/ICAM-1 vesicles – MLPCN validation set, flow cytometry, LFA-1/ICAM-1 modulator project, pilot screen (AID 2523;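 active = response below a set limit, under 55% cells CD8-positive and vesicle-bound, and CD8 cells' 90th-percentile brightness under 279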;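 for vesicle binding response: mean PE anti-B7-1 fluorescence of CD8+ cells relative to row control; 100% = QL9-loaded vesicles with DMSO vehicle in the same plate row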). Particulars: 2C mouse CD8+ T cells, at 7 µM, stronger effect = lower value; double positive events: measured here: CD8+/vesicle+ event percentage.
Experiment [7] has as its target Integrin beta-1 (Homo sapiens) + Integrin alpha-4 (Homo sapiens) (UniProt P13612+P05556). Description: alpha4beta1 integrin LIBS antibody binding reduction – U937 cells, HUTS-21 mAb, flow cytometry, validation set, VLA-4 allosteric modulator project, pilot screen (AID 2674;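 active = inhibition above 50%, about 3 SD of the validation set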;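 note: antibody binding induced by the VLA-4 ligand LDV present at three times its Kd; 0% = LDV ligand with antibody and no compound and 100% = antibody without LDV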). Particulars: HUTS-21 LIBS mAb binding, at 6.7 µM, stronger effect = higher value, binding induced by LDV ligand.

Experiment [8] in a line: calorie-restriction mimetic ROS inhibitors, yeast – validation compound set, pilot screen (AID 2706;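 active = superoxide response below 65% of plate, a cut near 3 SD across the whole screen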;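 note: yeast exposed to compound for one week at 30 degrees C before staining; 100% = mean of all compound wells on the same plate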). Particulars: S. cerevisiae aging, superoxide DHE fluorescence; at 10 µM, stronger effect = lower value.
The target in experiment [9] is Beta-adrenergic receptor kinase 1 (Homo sapiens) (UniProt P25098). Put plainly: GRK2 binders displacing RNA aptamer, biochemical, validation, human GRK2, bead flow cytometry (AID 488806;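 active = aptamer binding inhibition above 30%, about 3 SD of noise from non-fluorescent compounds; inactive = inhibition at or below 30%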). Particulars: bead-bound GRK2, FAM-aptamer displacement, at 10 µM, stronger effect = higher value.
Experiment [10] addresses AP-2 complex subunit beta (Homo sapiens) (UniProt P63010). Description: beta-arrestin/AP2 interaction blockers – biochemical, validation set, GST-AP2 beads, flow cytometry, pilot screen (AID 504541;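 active = inhibition above 54%, about 3 SD of non-fluorescent compounds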;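 note: AP2 carries R879A mutation and is captured from E. coli lysate; bead-bound FITC arrestin peptide fluorescence measuring arrestin peptide binding to AP2; 0% = DMSO wells and 100% = excess unlabeled arrestin peptide control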). Particulars: FITC arrestin peptide, at 10 µM, stronger effect = higher value, AP2 beta2 appendage fragment, R879A mutant.
Experiment [11] in a line: cytosolic pH regulators acting via V-ATPase – S. cerevisiae, pHLuorin, HTS validation (AID 504600; in the data active = response above about 15%;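 note: plate controls were DMSO for no effect and reference compound for full effect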). Particulars: V-ATPase proton transport, at 10 µM, stronger effect = higher value.
In experiment [12] the test system is anti-desmoglein-3 scFv antibody binding to human DSG3. Put plainly: blockers of pathogenic pemphigus antibody–desmoglein-3 binding – biochemical, validation compound set, bead-based, flow cytometry, pilot screen (AID 588368;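 active = binding below the plate cutoff, the plate median minus 3 SD, with a reading above zero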;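 note: signal is the median channel fluorescence of bead-bound GFP antibody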). Particulars: Protein G beads, DSG3-Fc, scFv-GFP binding, at 10 µM, stronger effect = lower value.
Experiment [13] is described as follows: Nile Red efflux blockade in pump-expressing yeast – validation compound set, multiplex, phenotypic, pilot screen (AID 588506;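 active = efflux inhibition above 0.42, the validation set average plus 4 SD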;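 note: Nile Red retained in cells so higher fluorescence means more efflux inhibition; 0 = negative control wells and 1 = enniatin B 25 µM full block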). Particulars: S. cerevisiae pump-expressing triplex, Nile Red efflux flow cytometry; at 10 µM; stronger effect = higher value; the pumps come from Candida albicans.
For experiment [14], the target named is ATP-binding cassette sub-family B member 6 (Homo sapiens) (UniProt Q9NP58). Put plainly: blockers of ABCB6-driven porphyrin uptake – K562-ABCB6 cells, flow cytometry, validation set, pilot screen (AID 588550;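 active = inhibition above the screen-wide mean plus 3 SD, about 51%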;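 note: 0% = DMSO wells and 100% = benzethonium chloride 70 µM positive control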). Particulars: K562-ABCB6 porphyrin accumulation, 1 h, at 10 µM, stronger effect = higher value.
Experiment [15] in a line: AML differentiation inducers, ER-HoxA9 marrow cells – cell-based, GFP/MAC1 double positive, flow cytometry, validation set, primary screen (AID 588685;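 active = differentiation response of at least 50%, scaled between solvent and reference control, from cells with both markers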;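 note: compound exposure lasts four days before antibody staining and flow analysis; 0% = DMSO wells and 100% = 5 µM fulvestrant positive control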). Particulars: stronger effect = higher value, normalized: vehicle 0, fulvestrant 100.

Structures are written as SMILES. Records with an inconclusive call do not appear. Calls of active or inactive are those of the source.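 Rule for the calls, unless noted: active = GFP signal, as percent of the solvent control, above the screen mean plus 3 SD, about 149; inconclusive = no reading because the compound's own fluorescence upset strain identification; inactive = the rest.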

Integrin beta-1 (Homo sapiens) + Integrin alpha-4 (Homo sapiens), sequence (P05556 whole entry, looked up): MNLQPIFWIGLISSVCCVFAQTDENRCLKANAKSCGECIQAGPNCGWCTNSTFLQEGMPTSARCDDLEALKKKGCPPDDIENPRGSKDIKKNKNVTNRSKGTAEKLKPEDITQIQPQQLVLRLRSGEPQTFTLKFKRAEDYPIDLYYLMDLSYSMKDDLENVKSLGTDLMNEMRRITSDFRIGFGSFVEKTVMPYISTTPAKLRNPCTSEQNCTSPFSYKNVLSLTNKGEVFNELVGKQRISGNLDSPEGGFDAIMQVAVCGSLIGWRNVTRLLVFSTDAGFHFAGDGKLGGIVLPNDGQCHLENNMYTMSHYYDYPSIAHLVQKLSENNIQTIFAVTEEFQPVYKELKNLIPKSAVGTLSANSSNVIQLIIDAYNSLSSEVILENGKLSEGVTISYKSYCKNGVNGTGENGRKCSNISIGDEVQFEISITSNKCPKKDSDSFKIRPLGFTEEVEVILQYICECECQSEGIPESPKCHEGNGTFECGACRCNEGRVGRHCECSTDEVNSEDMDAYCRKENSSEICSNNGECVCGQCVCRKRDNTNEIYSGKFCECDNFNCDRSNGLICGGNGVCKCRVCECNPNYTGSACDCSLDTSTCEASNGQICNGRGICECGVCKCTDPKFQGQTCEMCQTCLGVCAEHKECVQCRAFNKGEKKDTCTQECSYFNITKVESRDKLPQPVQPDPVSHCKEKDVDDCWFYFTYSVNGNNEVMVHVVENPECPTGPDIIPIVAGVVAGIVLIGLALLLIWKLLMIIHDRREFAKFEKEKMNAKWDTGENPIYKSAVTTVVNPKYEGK
Integrin beta-1 (Homo sapiens) + Integrin alpha-4 (Homo sapiens), sequence (P13612 whole entry, looked up): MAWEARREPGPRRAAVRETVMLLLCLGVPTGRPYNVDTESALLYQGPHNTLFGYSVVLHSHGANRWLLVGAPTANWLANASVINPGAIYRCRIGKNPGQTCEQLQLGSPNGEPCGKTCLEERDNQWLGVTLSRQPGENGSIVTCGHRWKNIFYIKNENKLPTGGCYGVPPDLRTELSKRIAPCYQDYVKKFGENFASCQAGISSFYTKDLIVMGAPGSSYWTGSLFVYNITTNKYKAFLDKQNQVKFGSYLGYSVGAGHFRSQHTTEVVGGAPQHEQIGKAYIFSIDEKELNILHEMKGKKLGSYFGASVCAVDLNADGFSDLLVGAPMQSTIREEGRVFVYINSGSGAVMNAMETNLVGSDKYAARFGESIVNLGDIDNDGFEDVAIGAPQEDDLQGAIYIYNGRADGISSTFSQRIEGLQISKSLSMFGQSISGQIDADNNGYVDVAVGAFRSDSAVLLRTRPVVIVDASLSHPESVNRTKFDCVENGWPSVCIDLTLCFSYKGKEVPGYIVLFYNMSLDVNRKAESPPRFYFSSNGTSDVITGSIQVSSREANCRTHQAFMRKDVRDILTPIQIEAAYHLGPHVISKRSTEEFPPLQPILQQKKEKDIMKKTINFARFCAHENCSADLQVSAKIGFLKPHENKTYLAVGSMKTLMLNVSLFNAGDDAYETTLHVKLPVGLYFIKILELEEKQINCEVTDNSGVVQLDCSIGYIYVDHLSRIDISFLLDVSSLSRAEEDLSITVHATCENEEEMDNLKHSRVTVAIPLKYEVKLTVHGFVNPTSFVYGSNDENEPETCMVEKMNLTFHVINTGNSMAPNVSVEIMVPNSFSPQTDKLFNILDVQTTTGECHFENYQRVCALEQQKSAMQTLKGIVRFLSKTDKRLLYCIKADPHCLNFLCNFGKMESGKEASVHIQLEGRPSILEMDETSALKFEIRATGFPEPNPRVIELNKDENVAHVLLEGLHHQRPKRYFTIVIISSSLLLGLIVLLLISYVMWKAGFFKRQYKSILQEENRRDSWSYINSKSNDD
AP-2 complex subunit beta (Homo sapiens), sequence (P63010 whole entry, looked up, the tested form may be a part, one chain of several): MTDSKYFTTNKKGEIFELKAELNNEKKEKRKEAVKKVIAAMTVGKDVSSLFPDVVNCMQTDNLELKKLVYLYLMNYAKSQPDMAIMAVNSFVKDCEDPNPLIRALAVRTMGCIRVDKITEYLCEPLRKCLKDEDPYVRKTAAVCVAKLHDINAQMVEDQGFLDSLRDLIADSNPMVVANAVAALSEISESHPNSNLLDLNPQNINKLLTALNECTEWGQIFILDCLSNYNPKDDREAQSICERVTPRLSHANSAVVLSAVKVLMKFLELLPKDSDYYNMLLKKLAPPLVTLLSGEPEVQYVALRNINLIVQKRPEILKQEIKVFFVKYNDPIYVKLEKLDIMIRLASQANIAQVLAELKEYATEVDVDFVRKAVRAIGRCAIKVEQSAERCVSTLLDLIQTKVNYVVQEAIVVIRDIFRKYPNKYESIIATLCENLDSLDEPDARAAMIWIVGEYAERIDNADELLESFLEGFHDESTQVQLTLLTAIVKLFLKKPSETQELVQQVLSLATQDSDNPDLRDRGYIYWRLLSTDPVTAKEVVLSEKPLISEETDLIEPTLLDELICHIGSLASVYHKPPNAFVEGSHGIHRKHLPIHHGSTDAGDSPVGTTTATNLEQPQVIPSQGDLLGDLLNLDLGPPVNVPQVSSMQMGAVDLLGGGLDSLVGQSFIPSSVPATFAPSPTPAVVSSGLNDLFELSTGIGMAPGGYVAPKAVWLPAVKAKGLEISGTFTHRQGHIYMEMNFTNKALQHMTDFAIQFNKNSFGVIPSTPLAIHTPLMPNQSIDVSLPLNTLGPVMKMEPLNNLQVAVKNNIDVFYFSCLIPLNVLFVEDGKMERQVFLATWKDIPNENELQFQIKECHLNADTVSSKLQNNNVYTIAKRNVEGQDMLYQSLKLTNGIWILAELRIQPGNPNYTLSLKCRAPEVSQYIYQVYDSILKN
ATP-binding cassette sub-family B member 6 (Homo sapiens), sequence (Q9NP58 whole entry, looked up): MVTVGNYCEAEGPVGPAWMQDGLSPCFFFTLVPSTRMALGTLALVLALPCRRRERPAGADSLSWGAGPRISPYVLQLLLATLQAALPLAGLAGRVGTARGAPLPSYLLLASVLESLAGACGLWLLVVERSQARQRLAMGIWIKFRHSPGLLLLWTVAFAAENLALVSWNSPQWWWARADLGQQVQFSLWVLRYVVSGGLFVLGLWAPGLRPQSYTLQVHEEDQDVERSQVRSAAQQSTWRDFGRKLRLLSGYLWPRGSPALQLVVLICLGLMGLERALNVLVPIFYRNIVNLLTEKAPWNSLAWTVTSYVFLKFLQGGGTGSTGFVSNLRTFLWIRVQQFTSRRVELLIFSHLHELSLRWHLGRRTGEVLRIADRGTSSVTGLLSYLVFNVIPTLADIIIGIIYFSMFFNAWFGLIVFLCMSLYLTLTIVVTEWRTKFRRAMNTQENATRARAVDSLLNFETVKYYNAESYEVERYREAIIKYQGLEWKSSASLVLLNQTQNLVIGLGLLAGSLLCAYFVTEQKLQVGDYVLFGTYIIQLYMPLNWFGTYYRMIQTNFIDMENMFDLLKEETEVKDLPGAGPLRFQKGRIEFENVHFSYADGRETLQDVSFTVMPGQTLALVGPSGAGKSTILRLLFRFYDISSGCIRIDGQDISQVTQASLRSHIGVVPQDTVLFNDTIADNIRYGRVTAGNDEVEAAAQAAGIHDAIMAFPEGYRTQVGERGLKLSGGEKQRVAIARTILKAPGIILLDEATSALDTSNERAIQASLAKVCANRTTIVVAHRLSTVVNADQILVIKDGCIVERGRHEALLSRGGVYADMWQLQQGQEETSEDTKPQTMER
Beta-adrenergic receptor kinase 1 (Homo sapiens), sequence (P25098 whole entry, looked up): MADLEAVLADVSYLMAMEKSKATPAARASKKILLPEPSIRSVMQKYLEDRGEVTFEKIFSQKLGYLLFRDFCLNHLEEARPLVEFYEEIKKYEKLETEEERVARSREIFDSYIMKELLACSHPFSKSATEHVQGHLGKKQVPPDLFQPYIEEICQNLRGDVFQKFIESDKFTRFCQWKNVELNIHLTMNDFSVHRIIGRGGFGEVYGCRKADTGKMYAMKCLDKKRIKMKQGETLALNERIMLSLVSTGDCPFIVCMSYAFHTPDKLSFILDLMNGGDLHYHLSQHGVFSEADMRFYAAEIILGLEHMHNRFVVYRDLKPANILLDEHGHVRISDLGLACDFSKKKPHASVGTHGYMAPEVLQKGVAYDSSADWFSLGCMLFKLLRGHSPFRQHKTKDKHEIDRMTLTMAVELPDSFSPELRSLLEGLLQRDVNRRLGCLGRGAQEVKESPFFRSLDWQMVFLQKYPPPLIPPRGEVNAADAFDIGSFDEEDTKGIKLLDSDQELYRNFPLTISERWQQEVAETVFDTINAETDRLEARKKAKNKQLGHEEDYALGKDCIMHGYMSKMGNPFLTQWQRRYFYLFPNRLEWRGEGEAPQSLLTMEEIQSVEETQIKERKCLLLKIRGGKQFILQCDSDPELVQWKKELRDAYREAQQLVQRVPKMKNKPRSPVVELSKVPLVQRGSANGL

With `CCOc1cc(C)cc2oc(=O)cc(-c3ccccc3)c12`, the percent of DMSO control GFP in [1] is 99.5% (inactive). Moreover, the GFP response vs DMSO in [2] is 105% (inactive); in [4], 123% (inactive). Moreover, the percent response of DMSO control in experiment [3] is 92% (inactive). For the same compound, the GFP response, % of DMSO in experiment [5] is 92.8% (inactive). The same compound came in with a double positive events in [6] of 54.7%. Also, the vesicle binding response in [6] was 138% (inactive). The inhibition is -5.84% (inactive) in experiment [7], 14.1% (inactive) in experiment [10] and 5% (inactive) in experiment [14]. Besides, the superoxide response (% of plate) in experiment [8] was 88.9% (inactive). In [9], the aptamer binding inhibition was 4% (inactive). Besides, the response in experiment [11] is 8.03% (inactive). Moreover, in [12], the binding (% of control) was 102% (inactive). The efflux inhibition (fraction of control) in [13] was 0.18 (inactive). Also, the differentiation response in [15] is -16.4% (inactive).

Regarding `CC(NC(=O)c1ccc(OC2CCN(Cc3ccccn3)CC2)cc1)c1ccccc1` (stereo not given), in [1], the percent of DMSO control GFP was 106% (inactive). For the same compound, the GFP response vs DMSO in experiment [2] was 102% (inactive); in [4], 99.4% (inactive). Besides, the percent response of DMSO control in experiment [3] is 105% (inactive). Further, the GFP response, % of DMSO in [5] is 100% (inactive). In experiment [6], this compound showed a double positive events of 59.3%. In experiment [6], the vesicle binding response is 110% (inactive). Further, the inhibition is 14.7% (inactive) in experiment [7], 32.2% (inactive) in [10] and 6% (inactive) in [14]. In [8], the superoxide response (% of plate) is 93.3% (inactive). The aptamer binding inhibition in experiment [9] was -2% (inactive). Moreover, the response in experiment [11] was -10.2% (inactive). The binding (% of control) in experiment [12] was 102% (inactive). Also, in experiment [13], the efflux inhibition (fraction of control) was -0.31 (inactive). Also, in experiment [15], the differentiation response was 0% (inactive).

In the case of `Cc1cnc(C(=O)N2CCCC(C(=O)c3ccc(Cl)cc3C)C2)cn1` (stereo not given), the percent of DMSO control GFP in experiment [1] was 104% (inactive). Further, the GFP response vs DMSO in experiment [2] is 99.9% (inactive); in experiment [4], 96.4% (inactive). In addition, the percent response of DMSO control in experiment [3] was 105% (inactive). Further, in experiment [5], the GFP response, % of DMSO was 101% (inactive). This compound also registered a double positive events in experiment [6] of 50%. In addition, the vesicle binding response in [6] was 175% (inactive). For the same compound, the inhibition in experiment [7] was -2.11% (inactive); in experiment [10] it was 21.9% (inactive); in [14], -25% (inactive). Further, the superoxide response (% of plate) in experiment [8] was 109% (inactive). Also, the aptamer binding inhibition in [9] was 2% (inactive). Moreover, in experiment [11], the response was 2.89% (inactive). For the same compound, the binding (% of control) in [12] is 101% (inactive). For the same compound, in experiment [13], the efflux inhibition (fraction of control) was 0.18 (inactive). The differentiation response in experiment [15] is -18% (inactive).

`CCN(CC)C(=O)c1ccc(O)c(OC)c1`: the percent of DMSO control GFP in [1] was 94.2% (inactive). Further, the GFP response vs DMSO in experiment [2] and in experiment [4] was 102% (inactive) throughout. In addition, the percent response of DMSO control in [3] is 98.8% (inactive). Moreover, in [5], the GFP response, % of DMSO was 102% (inactive). This compound also yielded a double positive events in experiment [6] of 53.9%. The vesicle binding response in experiment [6] was 118% (inactive). The inhibition in experiment [7] was 25.9% (inactive); in [10] it was -2.62% (inactive); in experiment [14], 15% (inactive). In experiment [8], the superoxide response (% of plate) was 89% (inactive). In addition, the aptamer binding inhibition in experiment [9] was 0% (inactive). The response in [11] was 0.77% (inactive). Moreover, the binding (% of control) in [12] was 101% (inactive). Further, the efflux inhibition (fraction of control) in experiment [13] was 0.29 (inactive). Moreover, the differentiation response in experiment [15] was -9.89% (inactive).

Turning to `CC(C)C[C@H](NC(=O)[C@@H]1Cc2ccccc2CN1C(=O)OC(C)(C)C)C(=O)NCC1CCC(C(=O)O)CC1` (stereo not given in full), the percent of DMSO control GFP in [1] was 99.3% (inactive). Besides, the GFP response vs DMSO was 95.9% (inactive) in experiment [2] and 92.3% (inactive) in experiment [4]. Besides, in experiment [3], the percent response of DMSO control is 105% (inactive). Further, the GFP response, % of DMSO in [5] is 99.9% (inactive). In experiment [6], this compound displayed a double positive events of 59.9%. In addition, the vesicle binding response in experiment [6] was 257% (inactive). Further, the inhibition in experiment [7] is 1.62% (inactive); in experiment [10] it was -3.49% (inactive); in experiment [14], 7% (inactive). In addition, the superoxide response (% of plate) in experiment [8] was 93.6% (inactive). Moreover, in [9], the aptamer binding inhibition was 3% (inactive). For the same compound, in experiment [11], the response is -10.3% (inactive). Moreover, in experiment [12], the binding (% of control) is 101% (inactive). Also, the efflux inhibition (fraction of control) in experiment [13] was -0.12 (inactive). Further, the differentiation response in experiment [15] was -27.6% (inactive).
